# Results: PubChem BioAssay (NCI)
# This is part of a sample that, as a whole, favours compounds with a hit. Of some 83,000 tested, about 20% had one in any assay.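 Results are percent growth after 48 hours of single-concentration exposure. 100 means growth as in untreated cells, lower positive values show inhibition; negative values down to -100 show cell death.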 A number with no mark means an inactive call. The source made the active and inactive calls. Rule for the calls: active = growth percent below 10; inactive = the rest.
# Columns and labels:
# Assay in all cases: NCI-60 one-dose screen, 48 h (100 = growth as untreated, 0 = no growth, -100 = all killed)
# Settings in all cases: 10 µM unless noted
# SK-MEL-2 melanoma = tested on: SK-MEL-2 melanoma
# EKVX NSCLC = tested on: EKVX NSCLC
# SN12C renal = tested on: SN12C renal
# UO-31 renal = tested on: UO-31 renal
# TK-10 renal = tested on: TK-10 renal
# ACHN renal = tested on: ACHN renal
# CAKI-1 renal = tested on: CAKI-1 renal
# A498 renal = tested on: A498 renal
# CCRF-CEM leukemia = tested on: CCRF-CEM leukemia
# MOLT-4 leukemia = tested on: MOLT-4 leukemia
# SR leukemia = tested on: SR leukemia
# RPMI-8226 leukemia = tested on: RPMI-8226 leukemia
# OVCAR-8 ovarian = tested on: OVCAR-8 ovarian
# OVCAR-5 ovarian = tested on: OVCAR-5 ovarian
# OVCAR-4 ovarian = tested on: OVCAR-4 ovarian
# SK-OV-3 ovarian = tested on: SK-OV-3 ovarian
# OVCAR-3 ovarian = tested on: OVCAR-3 ovarian
# HS 578T breast = tested on: HS 578T breast
# NCI/ADR-RES ovarian = tested on: NCI/ADR-RES ovarian
# IGROV1 ovarian = tested on: IGROV1 ovarian
SMILES,growth (SK-MEL-2 melanoma),growth (EKVX NSCLC),growth (SN12C renal),growth (UO-31 renal),growth (TK-10 renal),growth (ACHN renal),growth (CAKI-1 renal),growth (A498 renal),growth (CCRF-CEM leukemia),growth (MOLT-4 leukemia),growth (SR leukemia),growth (RPMI-8226 leukemia),growth (OVCAR-8 ovarian),growth (OVCAR-5 ovarian),growth (OVCAR-4 ovarian),growth (SK-OV-3 ovarian) [%],growth (OVCAR-3 ovarian),growth (HS 578T breast),growth (NCI/ADR-RES ovarian),growth (IGROV1 ovarian)
COc1ccc(-n2c(=O)n(-c3ccc(-c4nc5ccc(F)cc5s4)cc3)c(=O)c3cccnc32)cc1,103%,91.6%,100%,75.6%,119%,103%,85.3%,98.2%,102%,97.7%,104%,91.6%,93.1%,108%,104%,86.6,106%,101%,103%,–
COc1ccc(C2=C/C(=C\c3ccccc3O)C(=O)N2Cc2ccccc2)cc1,51.4%,82.1%,95.8%,68.4%,85.3%,93.4%,93.2%,98.3%,73.4%,66.8%,45.2%,63%,70.9%,111%,92.6%,73.8,92.9%,74.8%,79.9%,–
COc1ccc(N/N=C/c2ccc3c(c2)Sc2ccccc2N3C)cc1,98%,65.9%,79.3%,42.1%,114%,51.6%,26.2%,17.5%,73.6%,38.8%,42.2%,78.2%,65.9%,53.3%,60.7%,–,77.7%,95.1%,79.6%,55.8%
Nc1c(C(=O)c2ccc(Cl)cc2)sc(Nc2ccccc2)c1-c1nc2ccccc2s1,38.5%,59.9%,82.6%,19.3%,-13.3% (active),26.2%,25.2%,46.2%,60.3%,76.5%,33.2%,28.3%,23%,46.4%,-9.61% (active),–,4.1% (active),32.4%,18.8%,29.1%
CCOC(=O)C1=C(C)N(C)C(=O)N(C)C1c1ccccc1 (stereo unspecified),106%,97.2%,91.6%,78.7%,106%,95.9%,90.6%,86.8%,86.6%,104%,125%,99.4%,104%,84.1%,103%,–,99.1%,108%,100%,110%
CN1CCN(Cc2ccc(NC(=O)c3cncc(C#Cc4c(N)ncc5ccccc45)c3)cc2C(F)(F)F)CC1,-79.2% (active),-34.8% (active),-97.4% (active),-78.8% (active),-97.6% (active),-91.5% (active),-66.2% (active),-63.2% (active),-7.03% (active),-41.3% (active),-42.6% (active),-38% (active),-62.3% (active),-22.2% (active),-55.1% (active),–,-78.4% (active),-31.5% (active),-24.5% (active),-62% (active)
O=C(CSc1nnc(-c2cc(-c3ccc(Cl)cc3)nc3ccccc23)n1-c1ccccc1)Nc1ccc(Cl)cc1,105%,94.8%,90.5%,77.6%,132%,106%,89.5%,88.2%,98.5%,84.1%,78.6%,102%,98.3%,102%,108%,–,106%,109%,99.4%,97.8%
Cc1nn(C)c2ncnc(Nc3ccccc3Br)c12,100%,60.6%,98.8%,96.8%,97%,106%,102%,71.4%,93.3%,95.9%,84.8%,95.2%,106%,99.6%,109%,–,108%,101%,107%,105%
COc1ccc(-c2cc(-c3ccc(Cl)cc3)c(C#N)c(=O)n2CCCCC(=O)NO)cc1,88%,71.9%,68.7%,-16.4% (active),70.4%,34.6%,-13.2% (active),95.4%,63.9%,80.6%,40.3%,34%,53.9%,63.9%,74.9%,–,75%,87.8%,10.8%,69%
COc1cc(/C=C2\CN(S(=O)(=O)c3ccc(C)cc3)C/C(=C\c3cc(CN4CCCC4)c(O)c(OC)c3)C2=O)cc(CN2CCCC2)c1O,14.4%,0.183% (active),-56.1% (active),4.71% (active),24.7%,1.63% (active),23.9%,40.9%,-5.62% (active),-8.53% (active),-19.4% (active),-34.6% (active),8.04% (active),-2.7% (active),12.1%,–,-27.8% (active),9.95% (active),77.8%,-20.1% (active)
CCCCCCC/C=N/NC(=O)c1ccc(-n2cc(-c3ccccc3)nn2)cc1,98.9%,90.5%,93.4%,71%,110%,79.1%,75.8%,90.1%,86.3%,85.9%,79.4%,94.3%,95.6%,89.9%,93.1%,87.8,102%,91.3%,86.9%,–
c1ccc(Cn2cc3c(c2)-c2nc(Nc4ccccc4)ncc2CC3)cc1,92.6% [100 µM],72.1% [100 µM],87.8% [100 µM],93% [100 µM],72.8% [100 µM],81.8% [100 µM],59.2% [100 µM],105% [100 µM],2.85% [100 µM] (active),107% [100 µM],114% [100 µM],88.2% [100 µM],67.5% [100 µM],82.8% [100 µM],63.3% [100 µM],–,85.9% [100 µM],68.9% [100 µM],83.9% [100 µM],62.9% [100 µM]
CN(C)C(=O)OCc1ccc2c(Cl)cc(Cl)c(O)c2n1,50.1%,30.5%,36.6%,27.2%,64.2%,27.2%,18.6%,68%,23%,22.1%,34.3%,34.7%,22.6%,77.4%,20.8%,50.1,30.6%,71.8%,14.8%,–
COc1cc2cc(Oc3ccc(NC(=O)Nc4ccc(Cl)c(Cl)c4)cc3)c(C)nc2cc1OCCN1CCCCC1,124%,99.8%,101%,88.2%,133%,106%,78%,86.8%,9.57% (active),64.6%,-3.12% (active),79.1%,32.1%,137%,-16.5% (active),–,105%,108%,99.5%,93.4%
